Potency data for 90 molecules are collected here from PubChem BioAssay AID504848 (National Center for Advancing Translational Sciences (NCATS), 2011).

The campaign covered roughly 2,300 compounds. About 1,400 (61%) were called active. Inconclusive results (about 29%) are left out. Calls follow the shape of the dose curve; as a rule, active = well fitted inhibition curve with a large enough effect; inconclusive = small, poorly fitted or top-dose-only effect, or effect the other way; inactive = no such curve, though single readings can be large or run the other way. The set was probably picked from earlier hits. Some of the results follow.
Potency is read from the fitted curve at half-maximal effect.

This assay can be described thus: Confirmation screen for delayed death inhibitors of the malarial parasite plastid, 96 hour incubation. Also: nearly all actives have a fitted effect of over 60% in size. Conditions: P. falciparum luciferase growth in erythrocytes; series mostly up to 28.7 µM. Summed up: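 Two-generation (96 h, 37 C) exposure of P. falciparum carrying an integrated firefly luciferase reporter in erythrocytes, 0.1% parasitemia and 2% hematocrit final, Albumax-supplemented RPMI. Luminescence decrease measures growth inhibition.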
In the case of `O=C(Cc1cn2ccsc2n1)Nc1nc2c(s1)CCCC2`, the Potency entry was “inactive”. The value for `Cc1cc(C)c2[nH]c(C(=O)N3CCC(n4nccc4NC(=O)C4CC4)CC3)c(C)c2c1` was 7.94 µM (active); that for `CCOc1ccc(N(C(=O)c2snc(C(N)=O)c2N)C(C(=O)NCC2CCCO2)c2c[nH]c3ccccc23)cc1` (stereo not given) was 2.82 µM (active). The value for `O=C(COC(=O)c1ccc(F)c(S(=O)(=O)N2CCOCC2)c1)Nc1ccc2[nH]c(=O)[nH]c2c1` was “inactive”; that for `Cc1[nH]c(=O)c(C(=O)/C=C/c2ccccc2F)c2c1CCCC2` was 5.62 µM (active); that for `O=C(c1ccccc1)c1nn(-c2ccc(Cl)cc2)c(=O)cc1C(F)(F)F` was 12.6 µM (active).

Turning to `O=[N+]([O-])/C=C\c1ccc(N2CCCC2)c(F)c1`, the Potency entry was “inactive”.

For `COc1ccc(C2c3c(ncn(CCN4CCOCC4)c3=N)Oc3ccc4ccccc4c32)cc1OC` (stereo not given), the Potency was 2 µM (active). To `CCOC(=O)C(Cc1ccccc1)C(=O)Nc1cccc2ccccc12` (stereo not given) belongs 5.01 µM (active); to `O=C(NCC1CCCO1)c1ccc(Cn2c(=S)[nH]c3ccccc3c2=O)cc1` (stereo not given), 14.1 µM (active); to `CCOc1ccccc1C(=O)NCC(=O)NCCc1ccc(S(N)(=O)=O)cc1`, “inactive”.

`COc1ccc(OC)c(NC(=O)c2nc(S(=O)(=O)Cc3ccccc3)ncc2Cl)c1`: the Potency result is “inactive”. To `Cc1cc(Sc2nnc(N)s2)c2ccccc2n1` belongs 5.62 µM (active). The value for `CC1Cc2ccccc2N1CC(=O)Nc1ccc2c(c1)OCCCO2` (stereo not given) was 15.8 µM (active); that for `COc1ccccc1OCC(=O)Nc1cc(Cl)ccc1Oc1ccccc1` was “inactive”; that for `COc1cc2cc(CN(CCc3ccccc3C)C(=S)NCCCN3CCOCC3)c(=O)[nH]c2cc1OC` was 4.47 µM (active). Regarding `Cc1ccc(NC(=O)COc2ccccc2C#N)cc1S(=O)(=O)N1CCCCCC1`, the Potency was 12.6 µM (active). The value for `O=C(NCc1cccnc1)c1ccc(NS(=O)(=O)c2ccccc2)cc1` was 7.08 µM (active). The value for `C[C@@H]1c2cccc(O)c2C(O)=C2C(=O)[C@@]3(O)C(O)=C(C(N)=O)C(=O)[C@@H](N(C)C)[C@@H]3[C@@H](O)[C@@H]21` was 2.51 µM (active). The value for `COc1ccc(C)cc1-n1c(SCC(=O)Nc2cc(C)on2)nc2sc(C)c(C)c2c1=O` was 2 µM (active).

Consider `COc1ccccc1N1CCN(C(=O)c2ccc3[nH]c4c(c3c2)CCCC4)CC1`, for which the Potency is 11.2 µM (active). To `COCCn1c(SCC(=O)Nc2ccccc2F)nc2c(c1=O)SCC2` belongs “inactive”; to `CC(C)C(=O)NCCSc1c[nH]c2ccccc12`, 3.98 µM (active); to `CCc1ccc(NC(=O)CN(c2cc(C)cc(C)c2)S(=O)(=O)c2c(C)[nH]c(=O)[nH]c2=O)cc1`, 12.6 µM (active). The value for `O=c1[nH]c(C(F)(F)F)nc2ccc3ccccc3c12` was “inactive”; that for `O=C(CSc1nc2ccccc2c(=O)n1Cc1ccc(C(=O)NC2CC2)cc1)NCc1ccco1` was 7.08 µM (active).

As to `COC(=O)c1cc(=O)n(Cc2cccs2)c(=Nc2ccccc2)s1`, the Potency entry is “inactive”. The value for `CN(C(=O)c1cc([N+](=O)[O-])ccc1NCc1cccnc1)c1ccccc1` was 11.2 µM (active). For `CC(C)(C)OC(=O)NCCCCCNC(=O)c1[nH]cnc1C(=O)Nc1nccs1`, the Potency was 7.08 µM (active).

Consider `CCCN1CCN(C(=O)C2CCN(S(=O)(=O)c3ccc4c(c3)NC(=O)C(C)S4)CC2)CC1` (stereo not given), for which the Potency was 7.08 µM (active). To `S=c1nc2c(n[nH]1)c1ccccc1n2CCc1ccccc1` belongs 12.6 µM (active); to `CN(C)S(=O)(=O)c1cccc(NC(=O)CSc2cccc3cccnc23)c1`, 7.94 µM (active). The value for `Cn1c(SCC(=O)N2CCCCCC2)nc2c(c1=O)SCC2` was 8.91 µM (active); that for `Cc1c(/C=N/Nc2nc3ccccc3[nH]2)c2ccccc2n1C` was 0.891 µM (active). To `CCN(CC)CCC[C@H](C)Nc1ccnc2cc(Cl)ccc12` belongs 0.501 µM (active). For `O=C(c1ccco1)N1CCN(C(=O)C2CCCc3c2[nH]c2ccc(Cl)cc32)CC1` (stereo not given), the Potency is 12.6 µM (active). `CCc1ccccc1Nc1nc(N)nc(COC(=O)CCNS(=O)(=O)c2ccccc2)n1`: the Potency is 12.6 µM (active). To `O=C(c1cccs1)N1CCCN(c2ncnc3scc(-c4ccccc4)c23)CC1` belongs 12.6 µM (active); to `O=C(COc1ccccc1)NNc1c2ccccc2nc2ccccc12`, 5.01 µM (active); to `Cc1cccc2cc3c(nc12)SC(=NCC1CCCO1)N(Cc1ccco1)C3` (stereo not given), 2 µM (active). To `CCCNC(=O)C(Cc1ccc(F)cc1)NC(=O)c1ccccc1` (stereo not given) belongs 6.31 µM (active). To `Cc1[nH]c(=O)[nH]c(=O)c1S(=O)(=O)N1CCCC(C(=O)N2CCN(c3cccc(C(F)(F)F)c3)CC2)C1` (stereo not given) belongs 8.91 µM (active).

Turning to `COc1cccc(CNC(=O)c2cc3oc4ccccc4c3n2C)c1OC`, the Potency entry is “inactive”.

As for `C#CCOCCOCCOCCNc1nc(N2CCN(C(=O)Cn3cc(CC(C)O)nn3)CC2)nc(N2CCN(C(=O)[C@H](C)n3cc(CCCN=C(N)N)nn3)CC2)n1` (stereo not given in full), the Potency was 15.8 µM (active). For `O=c1c(Cl)cc(Cl)nn1-c1ccccc1`, the Potency is 12.6 µM (active).

As for `Cc1cc(NC(=O)CSc2sc3c(O)cc(=O)[nH]c3c2C#N)ccc1Br`, the Potency is 5.62 µM (active). To `CCCCCCCn1c(=O)c(C(=O)OC)c(N)c2ccccc21` belongs 6.31 µM (active); to `COc1ccc(C(=O)/C(=C\c2ccco2)N2C=CC=CC2=C(C#N)C#N)cc1`, 15.8 µM (active); to `COc1ccc(Nc2nnc(-c3ccc(C)cc3)c3ccccc23)cc1C(=O)N1CCCCC1`, 0.251 µM (active). To `O=C(COc1ccccc1)Nc1nnc(-c2ccc(F)cc2)o1` belongs “inactive”; to `C=CCNC(=O)c1onc(CSc2cccc3ccccc23)c1C(=O)O`, “inactive”. On to `CCc1ccc(/C=C2\SC(=S)N(CCCC(=O)Nc3ccccc3C(=O)O)C2=O)cc1`, for which the Potency is 15.8 µM (active).

In the case of `CCOC(=O)C(CC)(CC)C(=O)/C=C/c1ccc(Br)cc1`, the Potency was 6.31 µM (active). On to `CCCNC(=O)COc1coc(CN2CCN(c3cccc(Cl)c3)CC2)cc1=O`, for which the Potency was 10 µM (active). To `CCS(=O)(=O)c1nc(S(=O)(=O)c2ccc(C)cc2)c(N2CCC3(CC2)OCCO3)s1` belongs 10 µM (active). To `CCCCNC(=O)c1ccc(CS(=O)(=O)c2cccc(C(F)(F)F)c2)o1` belongs “inactive”; to `COc1cc(CNc2cccc(C(=O)O)c2)cc(Br)c1OCC(=O)NC(C)(C)C`, 12.6 µM (active); to `O=C(c1cc(COc2cccc(C(F)(F)F)c2)on1)N1CCC(Oc2cccnc2)CC1`, 14.1 µM (active). Consider `Cc1cccc(C)c1NC(=O)CCCn1nc(C)c2c(C)n(-c3ccccc3)nc2c1=O`, for which the Potency is 10 µM (active). Take `COc1ccc(C)cc1NC(=O)C1CCN(S(=O)(=O)c2ccc3c(c2)NC(=O)CO3)CC1`: the Potency is 7.94 µM (active). To `COc1cccc(NC(=O)CSc2nc3n[nH]c(C)c3c(=N)n2-c2cccc(OC)c2)c1` belongs 6.31 µM (active). To `CCc1nn(CCCC(=O)NCc2ccccc2C)c(=O)c2cc3occc3n12` belongs 7.08 µM (active); to `COc1ccc(CN2CCC(Oc3ccc(C(=O)NCc4ccccn4)cc3)CC2)c(F)c1`, 12.6 µM (active); to `CN1/C(=C\C(=O)CSc2cccc[n+]2[O-])C(C)(C)c2ccccc21`, 15.8 µM (active). The value for `O=C1c2cccc3cc([N+](=O)[O-])cc(c23)C(=O)N1CCN1CCCC1` was 12.6 µM (active). For the molecule `O=C(Nc1ccc(Cl)cc1)c1ccc(CN2CCc3ccccc3C2)cc1`, the Potency was 14.1 µM (active). To `Cn1c(=O)n(C)c2cc(NC(=O)CCl)ccc21` belongs 2 µM (active); to `COc1ccc([C@@]2(C(C)C)ON(c3ccccc3C(F)(F)F)C2=O)cc1`, 0.501 µM (active); to `Nc1nc(CCl)nc(N(c2ccccc2)c2ccccc2)n1`, 1.41 µM (active).

As to `COc1cc(NC(=O)C2CCN(S(=O)(=O)c3ccc(N4CCCC4=O)cc3)CC2)cc(OC)c1`, the Potency was 5.01 µM (active). To `Cc1ccc(OCC(=O)Nn2cnnc2)c(Br)c1` belongs “inactive”. The value for `O=C(c1ccc(Cl)cc1)C(CN1CCCC1)c1ccccc1` (stereo not given) was 7.08 µM (active). The value for `CN(Cc1nc2ccccc2c(=O)[nH]1)C(=O)c1cccc(S(=O)(=O)N2CCc3ccccc32)c1` was 11.2 µM (active); that for `COc1cccc(/C=N/N2CCN(C3c4ccccc4-c4ccccc43)CC2)c1O` was 14.1 µM (active); that for `Clc1ccc2nnnc(-c3ccccc3)c2c1` was 3.55 µM (active). `COc1ccccc1NC(=O)c1oc2ccccc2c1NC(=O)C1CC1`: the Potency was 7.94 µM (active). Regarding `Cc1ccc(Cl)cc1N1CCN(c2cccc[n+]2C)CC1`, the Potency is 2 µM (active). To `CCCCNc1nc2sc3c(c2c(=O)n1-c1cccc(Cl)c1)CCN(C)C3` belongs 1.26 µM (active); to `CCOc1ccccc1NC(=O)COc1coc(CN2CCc3ccccc3C2)cc1=O`, 11.2 µM (active). The value for `C=CCNC(=O)c1cnc2n(c1=O)CCS2` was “inactive”; that for `CC(C)N(C(C)C)S(=O)(=O)c1ccc(N2CCc3ccccc3C2)nc1` was 12.6 µM (active). To `CCCCN(CCCC)CC(O)c1cc(Cl)cc2c1-c1ccc(Cl)cc1/C2=C/c1ccc(Cl)cc1` (stereo not given) belongs 0.0562 µM (active).

`CC(C)(C)c1nc(SCC(=O)Nc2ccc(N3CCOCC3)cc2)c2ccccc2n1`: the Potency was 8.91 µM (active). The value for `CCc1ccc(C2c3[nH]c4ccccc4c3CCN2C(=O)c2cc(C)nn2C)cc1` (stereo not given) was 3.55 µM (active); that for `CSC1=NC(C)(C)C=C(/C=C/c2ccc(Cl)cc2)N1` was 4.47 µM (active); that for `OC(c1cc(C(F)(F)F)nc2c(Cl)cc(Cl)cc12)C1CCCCN1` (stereo not given) was 0.0224 µM (active). To `O=C(NC1CCCCC1)C(c1ccncc1)N(Cc1ccccc1)C(=O)c1ccc(-c2ccccc2)[nH]1` (stereo not given) belongs 3.98 µM (active); to `COc1ccc(C2CC(c3cccs3)=NN2C(=O)CSc2nnc(N)s2)cc1OC` (stereo not given), 11.2 µM (active).

With `COc1ccc(C(=O)/C=C/c2ccccc2)c(OC)c1`, the Potency is 7.94 µM (active). Consider `O=C(c1ccc(S(=O)(=O)Cc2ccccc2Cl)c([N+](=O)[O-])c1)N1CCOCC1`, for which the Potency was 3.98 µM (active).
